Shown are actives, neighbours in structure and some others; about 12% of the full set was active somewhere.
JMJD2A Tudor: qHTS Assay for Inhibitors of JMJD2A-Tudor Domain. AlphaScreen JMJD2A-Tudor / H3K4me3 peptide binding. Potency, µM (titrated, usually from 114 µM), actives largely listed as inhibitors. hit rate 4.4% among 390,000; further: nearly all actives have a fitted effect of over 50% in size
BAZ2B block: qHTS Assay for Inhibitors of BAZ2B | Bromodomain adjacent to zinc finger domain protein 2B (Homo sapiens), Q9UIF8 | AID 504333, 2011 | hit rate 4.4% among 360,000 | Potency, µM (highest dose often 114 µM), usual class: inhibitors | AlphaScreen BAZ2B-H3K14Ac peptide displacement; further: nearly all actives have a fitted effect of over 60% in size
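BAZ2B 50 nM plus b-H3(5-23)K14Ac 50 nM, PBS pH 7.4/0.01% Tween-20, 30 min RT; compound added (max 110 uM), 30 min RT; streptavidin donor/Ni-chelate acceptor beads 10 ug/mL final, 20 min dark; AlphaScreen read.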
G9a inh: qHTS Assay for Inhibitors of Histone Lysine Methyltransferase G9a; Histone-lysine N-methyltransferase EHMT2 (Homo sapiens), Q96KQ7; G9a H3K9 monomethylation, AlphaScreen, 2 h; Potency, µM (doses to about 102 µM), most hits filed as inhibitors; hit rate 8.8% among 350,000; further: nearly all actives have a fitted effect of over 75% in size
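G9a (20 nM) was preincubated 15 min with compound, then reacted 2 h at room temperature with 500 nM biotin-H3K9 peptide and 20 µM SAM. Monomethyl-H3K9 detected by AlphaScreen using anti-H3K9me1 antibody.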
HP1b chromo inh: HTS for Inhibitors of HP1-beta Chromodomain Interactions with Methylated Histone Tails; Chromobox protein homolog 1 (Homo sapiens), P83916; AlphaScreen HP1-beta / biotin-H3K9me3 peptide binding; Potency, µM (series often up to 114 µM), hits mostly inhibitors; hit rate 0.56% among 390,000; AID 540317, 2011; further: nearly all actives have a fitted effect of over 70% in size
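HP1-beta protein (50 nM final) preincubated 30 min at room temperature with biotinylated H3(1-18)K9me3 peptide (50 nM) in PBS pH 7.4, 0.01% Tween-20, then compound added for 30 min. AlphaScreen streptavidin donor/nickel chelate acceptor beads (10 ug/mL final), 30 min dark, luminescence read.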
L3MBTL1 inh: qHTS Assay for the Inhibitors of L3MBTL1 | Potency, µM (series often up to 57.1 µM), actives largely listed as inhibitors | hit rate 0.66% among 230,000 | AlphaScreen L3MBTL1–H3K9me1 peptide binding | Lethal(3)malignant brain tumor-like protein 1 (Homo sapiens), Q9Y468; further: nearly all actives have a fitted effect of over 60% in size
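Read-out is AlphaScreen signal from streptavidin donor and nickel chelate acceptor beads (10 ug/mL final each) bridging L3MBTL1 (50 nM) and biotinylated K9-monomethylated H3(1-15) peptide (75 nM), after 30 min compound exposure at room temperature.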
Sfp inh: qHTS Assay for Inhibitors of Bacillus subtilis Sfp phosphopantetheinyl transferase (PPTase); Potency, µM, most hits filed as inhibitors; Biochemical Sfp PPTase activity, qHTS; hit rate 3.5% among 310,000; AID 1490, 2009; 4'-phosphopantetheinyl transferase ffp (Bacillus subtilis), Q9F4F7;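 further: the enzyme is Sfp with the accession as filed and its product quenches rhodamine fluorescence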
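Fluorescence-quenching assay with 15 nM Sfp, 5 uM rhodamine-CoA and 12.5 uM BHQ-2-labelled ybbR peptide in pH 7.6 Hepes/MgCl2 buffer. Enzyme was pre-incubated with compound for 15 min at room temperature. Rate was taken from the 30-min fluorescence change (525/598 nm).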
Hits are given with their value; - = inactive; ? = inconclusive; . = no result given; [ ] = remark or other dose. The call rests on the fitted dose curve; in most records, active means well fitted curve in the direction sought with a large enough effect; inconclusive means small, poorly fitted or top-dose-only effect, or another doubt; inactive means no such curve, though single readings can be large; an effect the other way counts as inactive or inconclusive.

SMILES	JMJD2A Tudor	BAZ2B block	G9a inh	HP1b chromo inh	L3MBTL1 inh	Sfp inh
O=C(CNCc1ccccc1Cl)Nc1ccc2c(c1)OCCO2	28µM	56µM	.	?	-	-
Cc1ccc(N=Nc2c(=O)[nH]n3c(=O)cc(C)[nH]c23)cc1	?	50µM	?	-	.	-
COc1ccc(/C=C2/C(=O)ON=C2C)cc1Cl	-	-	16µM	-	.	79µM
O=C(N/N=C/c1ccc(F)c(F)c1)c1cccc(S(=O)(=O)N2CCCCC2)c1	-	-	-[12.7 µM]	-	-	.
Cc1cc(C)cc(C(=O)NC(CC(N)=O)c2ccc(N3CCC(Br)CC3)c([N+](=O)[O-])c2)c1 (stereo not given)	-	-	?	-	-	-
O=C(Cc1ccccc1)NC1CC(=O)N(c2ccc3c(c2)OCCO3)C1 (stereo not given)	-	-	-	-	.	.
COc1ccc(C(=O)NCCSc2c(C)[nH]c3ccccc23)cc1	-	71µM	-	-	.	.
Cc1onc(-c2ccccc2)c1C(=O)Nc1ccc(S(=O)(=O)N2CCOCC2)cc1	-	-	50µM	-	.	-
CCN(CC)c1ccc(NC(=O)CCCN2C(=O)C(c3ccccc3)Oc3cccnc32)c(C)c1 (stereo not given)	-	-	2.8µM	-	.	.
CC1CC(C)CN(c2oc(-c3ccc(OCc4ccccc4Cl)cc3)nc2C#N)C1 (stereo not given)	-	.	.	-	.	.
O=C(NNC(=O)c1ccncc1)c1ccccc1	-	-	-	-	.	-
COc1cccc(/C=c2\sc3nc(-c4cccs4)nn3c2=O)c1OC	-	-	-	-	-	-
Cc1cc(C(=O)NC(Cc2c[nH]c3ccccc23)C(=O)O)c(C)o1 (stereo not given)	-	-	-[0.501 µM]	-	-[2.29 µM]	-
COCCOC(=O)c1c(C)nc(SCC(=O)Nc2ccc(C)cc2)c(C#N)c1-c1ccco1	-	-	-[12.7 µM]	-	-	-
Fc1ccc(NC(=S)NCc2ccccn2)cc1	-	-	-[0.501 µM]	-	-	-
COc1ccc(Cn2c(C(=O)O)c(CNCCc3cc(OC)ccc3OC)c3ccc(C)cc32)cc1	?	50µM	-	-	.	.
CN(C)S(=O)(=O)c1ccc(-c2csc(N/N=C/c3ccc(O)cc3)n2)cc1	?	?	22µM	-	-	50µM
Cc1ccc(N2C(=O)[C@@H]3CSC(c4ccc(Cl)cc4)N3C2=O)cc1 (stereo not given in full)	-	-	-	-	.	.
COc1cccc(CNCc2ccccc2Br)c1OC	1.6µM	?	-[0.501 µM]	?	-[2.29 µM]	-
CN(C)c1cc(N/N=C\c2ccccc2)nc(N(C)C)n1	?	-	-	-	?	-
C/C(=N\NC(=O)c1cccs1)c1ccncc1	-	-	-	-	.	-
O=C(CCc1ccccc1)NNC(=O)c1cc(Cl)ccc1O	-	-	.	-	-	-
CCOc1ccc2nc(-c3ccccc3)[nH]c2c1	-	-	?	-	-	-
